Measured values reported in PubChem BioAssay (EPA / NIEHS).
Activity calls are given as the source filed them. Rule for the calls: active = hit-call score of the fitted dose curve at least 0.9, where 1 is the maximum; inactive = score below 0.9.

What follows are compounds tested on Cytochrome P450 3A7 (Homo sapiens) (UniProt P24462) (assay: LTEA_HepaRG_CYP3A7: Life Technologies and Expression Analysis (LTEA) Assay for CYP3A7 using HepaRG (AID 2283492)). Conditions: mRNA level, 48 h; actives raise or lower the signal.
Sequence of Cytochrome P450 3A7 (Homo sapiens) (P24462 whole entry, looked up): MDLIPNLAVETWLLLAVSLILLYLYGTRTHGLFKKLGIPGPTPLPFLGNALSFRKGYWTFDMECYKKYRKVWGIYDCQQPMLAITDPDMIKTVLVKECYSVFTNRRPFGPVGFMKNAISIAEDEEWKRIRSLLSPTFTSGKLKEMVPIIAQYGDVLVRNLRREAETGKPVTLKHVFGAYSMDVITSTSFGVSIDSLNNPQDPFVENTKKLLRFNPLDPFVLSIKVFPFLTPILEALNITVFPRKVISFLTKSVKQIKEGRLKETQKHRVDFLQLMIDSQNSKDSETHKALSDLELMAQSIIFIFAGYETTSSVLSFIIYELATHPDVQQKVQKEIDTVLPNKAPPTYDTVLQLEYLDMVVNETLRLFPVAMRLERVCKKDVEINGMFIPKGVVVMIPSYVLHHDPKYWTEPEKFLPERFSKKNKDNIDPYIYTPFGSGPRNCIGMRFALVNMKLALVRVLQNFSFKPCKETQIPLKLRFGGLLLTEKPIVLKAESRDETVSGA
Experimental: LTEA_HepaRG is a cell based, multiplexed-readout assay that uses HepaRG, a human liver cell line, with measurements taken at 48 hours after chemical dosing on a 96-well plate.LTEA_HepaRG_CYP3A7 is one of 102 assay component(s) measured in the LTEA HepaRG cell culture assay. It is a marker of NR mediated metabolism/Undifferentiated hepatocyte.Data from the assay component LTEA_HepaRG_CYP3A7 was analyzed into 1 endpoint. This assay endpoint, LTEA_HepaRG_CYP3A7, was analyzed with bidirectional fitting relative to DMSO as the negative control and baseline of activity. Using a type of inducible reporter, measures of mRNA induction for gain or loss-of-signal activity can be used to understand regulation of transcription factor activity. To generalize the intended target to other relatable targets, this assay endpoint is annotated to the cyp intended target family, where the subfamily is xenobiotic metabolism.
A total of 1060 chemcials from the ToxCast library were tested in eight-point concentration-response experiments. Cell culture and cytotoxicity assays were conducted at Thermo Fisher Scientific's Custom Services facility (Madison, WI). A single lot of human HepaRG cells (Thermo Fisher Scientific, Frederick, MD) was used for the cell culture experiments. 96-well format collagen type I coated plates of human HepaRG cells were prepared using established methods. Briefly, cryopreserved HepaRG cells were thawed, plated at a density of approximately 100,000 cells/well in HepaRG Thaw, Plate, and General Purpose media (HPRG770, Thermo Fisher Scientific), and incubated for 48 hours. 0.5% DMSO was selected as vehicle control to balance the requisite need of DMSO in HepaRG cultures to maintain differentiation (for example, baseline metabolism, proportions of hepatocytes vs. cholangiocytes), while enabling further hepatic receptor pathway activation (for example, PXR and CAR) in response to chemical exposure. 48 hours after plating, the culture medium was replaced with HepaRG Serum-Free Incudtion Media. Cells were exposed to each test chemical in duplicate and maintained in CO2 incubators for another 48 hours. Chemical plates were thawed to room temperature and 200x concentrations of treatment groups were prepared. 8-point conentration-reponse curves were made with the highest exposure at 100 uM, followed by half-log dilutions, all in 0.5% DMSO. Each test plate contained variouse controls, induction positive controls (1mM phenobarbital), cytotoxicity positive controls ([…] aflatoxin B1), vehicle controls (0.5% DMSO), and total lysis controls (0.5% DMSO). Cell morphology images were taken using an Essen IncuCyte FLR automated microscope, with six 96-well plates imaged in about 24 minutes. Images were captured and exported and JPEG files. Spent culture media was transfered to black-well plates for the LDH assay, and remaining media was sorted at -80 C for later use. Cells were treated with RLT buffer and frozen until shipped for gene expression analysis. Total RNA was isolated from the cell suspension in 75 uL of Buffer RLT (Qiagen, Germantown, MD 20874) by Quintiles/Expression Analysis (Durham, NC) using a custom isolation procedure. Total RNA from each plate well was transferred to a preamplification plate. Fluidigm's 96.96 Dynamic ArrayTM (Fluidigm, Amsterdam, the Netherlands) technology was used for gene expression analyses by quantitative reverse transcription polymerase chain reaction (qRT-PCR, performed by Quintiles/Expression Analysis, Durham, NC)89. Standard TaqManTM Assays (Applied Biosystems/ThermoFisher Scientific, Foster City, CA) were used to assess the expression of 93 genes selected based on their selectivity and sensitivity to important hepatic receptors known to be modulated by environmental chemicals; importance in human hepatocyte functionality; and hepatotoxicity. […]

outcome, inactive:
CCCCC=O
CN(Cc1cnc2nc(N)nc(N)c2n1)c1ccc(C(=O)N[C@@H](CCC(=O)O)C(=O)O)cc1
CCC(C)c1ccccc1O (stereo not given)
O=C1NS(=O)(=O)c2ccccc21
CCCCC(CC)C(=O)O (stereo not given)
CC(=O)Nc1ccc(O)cc1
OCC(CO)(CBr)CBr

AC50, active:
O=C(CCCN1CCC(O)(c2ccc(Cl)cc2)CC1)c1ccc(F)cc1 75.8 µM
CCCCCCCCCCCCCCC 14.9 µM
Cc1[nH]nc2c1N=C(c1ccccc1Cl)c1cc([N+](=O)[O-])ccc1N2 2.83 µM
